In all, about 33,000 sequences were measured (“E-score (-0.5 to 0.5)”: median about -0.016, highest 2% from about 0.3 on). The sample holds the highest values, similar sequences and a random draw of the others, so the mix is not that of the screen.

The target of this test is T1, Yer184c (UniProt P39961).
T1 sequence: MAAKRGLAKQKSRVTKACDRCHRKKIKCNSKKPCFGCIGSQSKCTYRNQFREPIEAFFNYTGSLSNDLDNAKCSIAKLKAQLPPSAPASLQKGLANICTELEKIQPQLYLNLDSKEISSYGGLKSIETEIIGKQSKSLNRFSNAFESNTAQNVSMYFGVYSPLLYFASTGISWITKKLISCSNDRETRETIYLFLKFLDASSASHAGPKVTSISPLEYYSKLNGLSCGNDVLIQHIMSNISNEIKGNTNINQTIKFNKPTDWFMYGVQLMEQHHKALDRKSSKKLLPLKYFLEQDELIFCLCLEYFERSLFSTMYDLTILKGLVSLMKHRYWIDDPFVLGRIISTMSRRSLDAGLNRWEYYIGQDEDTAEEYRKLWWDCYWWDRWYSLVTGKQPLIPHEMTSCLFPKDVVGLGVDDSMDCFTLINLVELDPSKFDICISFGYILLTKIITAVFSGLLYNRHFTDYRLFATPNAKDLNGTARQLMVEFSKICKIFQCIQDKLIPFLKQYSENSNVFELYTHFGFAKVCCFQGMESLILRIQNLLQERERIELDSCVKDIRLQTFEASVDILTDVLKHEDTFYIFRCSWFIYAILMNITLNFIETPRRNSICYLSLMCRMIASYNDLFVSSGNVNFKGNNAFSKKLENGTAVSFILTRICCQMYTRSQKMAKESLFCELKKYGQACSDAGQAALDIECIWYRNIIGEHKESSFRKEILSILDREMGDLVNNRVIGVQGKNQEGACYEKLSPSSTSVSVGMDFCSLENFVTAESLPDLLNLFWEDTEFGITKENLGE
Briefly: PBM E-score (8-mer binding enrichment) (E-score (-0.5 to 0.5)); higher = stronger / more preferred TF binding. The conditions noted are these: protein concentration: 100 nM; construct: GST-full length. The procedure:
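Universal 'all 10-mer' protein binding microarrays (Agilent AMADID 015681) probed with GST-tagged S. cerevisiae TFs (full-length or DBD) made by in vitro transcription/translation (PURExpress), about 100-200 nM. Bound TF was detected with fluorescent anti-GST. Each ungapped 8-mer (which stands for itself and its reverse complement) is scored by the PBM enrichment score (E-score), a modified Wilcoxon-Mann-Whitney statistic from -0.5 to +0.5, computed with the Universal PBM Analysis Suite. Scale: above 0.35 generally sequence-specific binding.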
As for GAGCCGAA, the “PBM E-score” value was found to be 0.372.

AGCCGTAG: the “PBM E-score” value is 0.155.

Regarding ATACGGAA, the “PBM E-score” value is 0.412.

ATGCCGAA: the “PBM E-score” value was found to be 0.408.

With AGCCGAAC, the “PBM E-score” value is 0.279.

Regarding AATCCGAA, the “PBM E-score” value was 0.0989.

Regarding CCGGACCG, the “PBM E-score” value amounted to 0.353.

With AATTTCCC, the “PBM E-score” value was determined as 0.0065.

For GCGAACAA, the “PBM E-score” value was 0.246.

On to AAGAGAAT, for which the “PBM E-score” value was 0.0316.

Regarding AGTAGGTC, the “PBM E-score” value was determined as -0.225.

Take ATTCGGTA: the “PBM E-score” value is 0.329.

As for CCGCCGAG, the “PBM E-score” value was 0.304.

On to ATGTCCGC, for which the “PBM E-score” value amounted to -0.0241.

For CGGGCCCA, the “PBM E-score” value came to 0.0473.

Take CGGCGCCA: the “PBM E-score” value is 0.162.

Consider CCGCCAAA, for which the “PBM E-score” value is 0.14.

As to ATCAAGTG, the “PBM E-score” value was -0.132.

As to AGTCGGCC, the “PBM E-score” value was 0.135.

As to AACGGACA, the “PBM E-score” value was determined as 0.202.

On to CACTTATC, for which the “PBM E-score” value is -0.0553.

With ACCATCAG, the “PBM E-score” value stood at -0.101.

Turning to CTTGGTGA, the “PBM E-score” value was -0.0525.

In the case of CAAAGGGA, the “PBM E-score” value was -0.166.

For AGTTTTAA, the “PBM E-score” value stood at 0.159.

Take AGACGGAT: the “PBM E-score” value is 0.195.

With CTAGGCAC, the “PBM E-score” value amounted to -0.14.

With ATATAAAC, the “PBM E-score” value was found to be 0.17.

Regarding CGGAATGC, the “PBM E-score” value was 0.249.

Take GCAGAGCA: the “PBM E-score” value turned out to be 0.0245.

In the case of ATAGAAAA, the “PBM E-score” value stood at -0.0185.

Consider ACAAGCGA, for which the “PBM E-score” value was -0.015.

With AATAAATG, the “PBM E-score” value was determined as 0.174.

With CGGAGCCG, the “PBM E-score” value amounted to 0.309.

For CACTTCTA, the “PBM E-score” value was -0.133.

On to CTCCGGAC, for which the “PBM E-score” value was determined as 0.328.

Take CGGACGAC: the “PBM E-score” value was 0.23.

For GGAGGTAA, the “PBM E-score” value was -0.0289.

With GATATACA, the “PBM E-score” value worked out at 0.128.

In the case of CTTCGGTC, the “PBM E-score” value amounted to 0.309.

On to AGCCGGTC, for which the “PBM E-score” value stood at 0.144.

As to AATTTATG, the “PBM E-score” value is 0.307.

In the case of AATTTTAA, the “PBM E-score” value is 0.252.

As for CGGAGCGA, the “PBM E-score” value was determined as 0.332.

With GGCCGATA, the “PBM E-score” value came to 0.264.

Consider TCCGGTAA, for which the “PBM E-score” value came out at 0.387.

Consider GCATTGCC, for which the “PBM E-score” value stood at -0.0318.

For AATACTGT, the “PBM E-score” value was 0.188.

Turning to CCAGATGC, the “PBM E-score” value was -0.103.

Regarding GCCGGCGC, the “PBM E-score” value worked out at 0.406.

On to CAGTTCCG, for which the “PBM E-score” value turned out to be 0.199.

As to ACGGACGA, the “PBM E-score” value was determined as 0.237.

In the case of ACCGGGAA, the “PBM E-score” value turned out to be 0.28.

Consider AAGTTTGG, for which the “PBM E-score” value is 0.113.

Take AATGCTCG: the “PBM E-score” value worked out at -0.0329.

Consider GGTCTTGA, for which the “PBM E-score” value is -0.0168.

Regarding GTCGCCTA, the “PBM E-score” value came to -0.157.

On to ATACCGGA, for which the “PBM E-score” value is 0.237.

Take ATTCCGGA: the “PBM E-score” value amounted to 0.436.

For CTCGACCC, the “PBM E-score” value is -0.118.

On to TCCGCCGA, for which the “PBM E-score” value stood at 0.316.

As for CTACGCAA, the “PBM E-score” value is -0.00413.

Take ATCATTAG: the “PBM E-score” value was determined as 0.037.

Turning to CGATCCGC, the “PBM E-score” value stood at 0.113.

For AAATCCGG, the “PBM E-score” value came to 0.394.

For the sequence AGCCGAAA, the “PBM E-score” value was determined as 0.364.

On to AGGACAAA, for which the “PBM E-score” value was 0.136.

Turning to GCGGAAGC, the “PBM E-score” value was 0.105.

For the sequence CGGGCCCG, the “PBM E-score” value was found to be 0.351.

With AAGGCTGC, the “PBM E-score” value is -0.0369.

Consider GCGGAATA, for which the “PBM E-score” value was found to be 0.205.

Take CTACGGAA: the “PBM E-score” value stood at 0.205.

Turning to AGAGAACG, the “PBM E-score” value turned out to be 0.0412.

As to TCGGATCA, the “PBM E-score” value came to 0.31.

As to GGGATAAC, the “PBM E-score” value is -0.0432.

For the sequence ATATTTCA, the “PBM E-score” value was 0.201.

CGGAACTC: the “PBM E-score” value was 0.202.

With ATATCCGC, the “PBM E-score” value came out at 0.178.

Take GTGAGGGA: the “PBM E-score” value is -0.252.

For the sequence CTGGATTC, the “PBM E-score” value came to 0.00297.

For the sequence AAACCCGG, the “PBM E-score” value worked out at 0.337.

In the case of GCCTTAAC, the “PBM E-score” value is -0.171.

In the case of AACCGGTA, the “PBM E-score” value is 0.0801.

On to ACCGAAAA, for which the “PBM E-score” value was found to be 0.349.

For CCCGCGGC, the “PBM E-score” value is 0.35.

Consider CATCGGAA, for which the “PBM E-score” value came to 0.278.

As for CAAAACCG, the “PBM E-score” value came to 0.116.

With TGGAACCA, the “PBM E-score” value amounted to 0.138.

As for ATCCGACC, the “PBM E-score” value was 0.0769.

For CATCCGTC, the “PBM E-score” value came to -0.0104.

On to ACGGCCCA, for which the “PBM E-score” value was -0.0167.

Take CCGGCACG: the “PBM E-score” value was 0.288.

In the case of CATCCGGG, the “PBM E-score” value was 0.223.

On to CGGGCCGC, for which the “PBM E-score” value is 0.137.

For the sequence CCATCCGA, the “PBM E-score” value is 0.0749.

As to CCAAAGCG, the “PBM E-score” value was determined as -0.0768.

Consider AACGGAAA, for which the “PBM E-score” value is 0.408.

AAATTATT: the “PBM E-score” value came to 0.212.

Turning to CCGGCTGC, the “PBM E-score” value was 0.331.

In the case of ACCGGCCC, the “PBM E-score” value came to 0.13.

In the case of CTTCGGCC, the “PBM E-score” value was 0.272.

As to CGTGGCAA, the “PBM E-score” value was -0.0803.

As for GCTCCGAA, the “PBM E-score” value is 0.298.

For the sequence CGGTAGTA, the “PBM E-score” value was found to be 0.0519.

For the sequence ACCGAACT, the “PBM E-score” value is 0.306.

Regarding AGGTCCGA, the “PBM E-score” value was 0.197.

As for CGAAACCG, the “PBM E-score” value stood at 0.253.

As for ACGGCTGC, the “PBM E-score” value was 0.0869.

Take AAAGAGCG: the “PBM E-score” value was found to be 0.00323.

Take AGCGGCCA: the “PBM E-score” value came out at -0.161.

GAAGCAAA: the “PBM E-score” value worked out at -0.0663.

As to ACAAGTAC, the “PBM E-score” value was found to be 0.00537.

(Values after the supplement of paper PMC3334620.)
